{"source": "the supplement of paper PMC10849652", "note": "About 8,800 targets were measured; listed, in parts, are those with a hit and a random draw of the rest. About 0.5% of all pairs of compound and target were hits. A number with no mark means an inactive call."}
{"compound": "Cn1cncc1[C@@](N)(c1ccc(Cl)cc1)c1ccc2c(c1)c(-c1cccc(Cl)c1)cc(=O)n2C [tipifarnib]", "assay": "log2 fold change, soluble protein after heating vs DMSO (PISA); higher = thermal stabilisation; K562 lysate, 10 uM; active = over 0.2 and 3.5 SD of the protein, either way, in both replicates (recomputed)", "summary_of_the_method": "(§1)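 The values are log-two fold changes in thermal stability compared with solvent controls and come from duplicates. They were obtained by TMTpro 16plex LC-MS/MS, with channel sums equalised, on the supernatant after 21,000xg for 90 min. That supernatant came from crude K562 extract at 1 mg/mL protein treated with 10 μM compound for 30 min, heated for 3 min across 48°C-58°C, pooled and brought to 0.5% NP-40 at 4°C.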"}
{"target": "TBCE (UniProt Q15813)", "log2 fold change": -0.005}
{"target": "TNPO3 (UniProt Q9Y5L0)", "sequence (Q9Y5L0 whole entry, looked up)": "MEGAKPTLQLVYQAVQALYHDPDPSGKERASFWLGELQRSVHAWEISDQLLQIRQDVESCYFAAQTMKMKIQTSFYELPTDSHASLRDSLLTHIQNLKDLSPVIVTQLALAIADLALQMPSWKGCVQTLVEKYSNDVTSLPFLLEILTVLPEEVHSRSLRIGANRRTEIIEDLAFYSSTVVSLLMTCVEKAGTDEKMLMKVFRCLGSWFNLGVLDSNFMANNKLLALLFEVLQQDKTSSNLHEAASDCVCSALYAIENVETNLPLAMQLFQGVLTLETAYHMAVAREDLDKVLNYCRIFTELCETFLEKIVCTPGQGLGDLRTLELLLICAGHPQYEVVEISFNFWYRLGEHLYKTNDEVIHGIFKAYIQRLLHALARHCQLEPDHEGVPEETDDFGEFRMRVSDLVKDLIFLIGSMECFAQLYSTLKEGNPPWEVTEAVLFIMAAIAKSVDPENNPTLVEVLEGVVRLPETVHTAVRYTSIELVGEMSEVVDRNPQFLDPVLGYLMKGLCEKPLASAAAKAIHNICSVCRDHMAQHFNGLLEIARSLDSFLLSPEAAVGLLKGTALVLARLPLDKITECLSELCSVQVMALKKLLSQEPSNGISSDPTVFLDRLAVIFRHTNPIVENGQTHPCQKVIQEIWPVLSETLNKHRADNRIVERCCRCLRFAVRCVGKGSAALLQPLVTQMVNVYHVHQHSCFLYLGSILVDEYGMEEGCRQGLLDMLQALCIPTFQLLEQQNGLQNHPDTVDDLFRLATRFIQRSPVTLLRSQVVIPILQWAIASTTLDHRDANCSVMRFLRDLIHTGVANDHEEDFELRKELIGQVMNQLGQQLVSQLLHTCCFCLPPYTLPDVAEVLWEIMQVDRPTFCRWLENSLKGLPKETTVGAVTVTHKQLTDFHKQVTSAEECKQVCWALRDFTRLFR", "log2 fold change": 0.001}
{"target": "TRIM33 (UniProt H0Y612)", "log2 fold change": -0.052}
{"target": "TPST2 (UniProt O60704)", "log2 fold change": -0.058}
{"target": "UBR4 (UniProt Q5T4S7)", "log2 fold change": -0.001}
{"target": "TTK (UniProt P33981)", "log2 fold change": -0.147}
{"target": "TP53RK (UniProt Q96S44)", "log2 fold change": 0.048}
{"target": "TUBGCP3 (UniProt Q96CW5)", "log2 fold change": -0.023}
{"target": "UBR3 isoform 4 (UniProt Q6ZT12)", "log2 fold change": -0.009}
{"target": "TRIM33 isoform 2 (UniProt Q9UPN9)", "log2 fold change": 0.021}
{"target": "TOE1 (UniProt Q96GM8)", "log2 fold change": 0.006}
{"target": "UBA1 (UniProt P22314)", "log2 fold change": -0.01}
{"target": "TUBB1 (UniProt Q9H4B7)", "log2 fold change": 0.03}
{"target": "TUBGCP2 isoform 4 (UniProt Q9BSJ2)", "log2 fold change": -0.001}
{"target": "TPM4 isoform 2 (UniProt P67936)", "log2 fold change": 0.024}
{"target": "TMOD1 (UniProt P28289)", "log2 fold change": -0.013}
{"target": "TRAPPC10 (UniProt P48553)", "log2 fold change": 0.011}
{"target": "TRMT12 (UniProt Q53H54)", "sequence (Q53H54 whole entry, looked up)": "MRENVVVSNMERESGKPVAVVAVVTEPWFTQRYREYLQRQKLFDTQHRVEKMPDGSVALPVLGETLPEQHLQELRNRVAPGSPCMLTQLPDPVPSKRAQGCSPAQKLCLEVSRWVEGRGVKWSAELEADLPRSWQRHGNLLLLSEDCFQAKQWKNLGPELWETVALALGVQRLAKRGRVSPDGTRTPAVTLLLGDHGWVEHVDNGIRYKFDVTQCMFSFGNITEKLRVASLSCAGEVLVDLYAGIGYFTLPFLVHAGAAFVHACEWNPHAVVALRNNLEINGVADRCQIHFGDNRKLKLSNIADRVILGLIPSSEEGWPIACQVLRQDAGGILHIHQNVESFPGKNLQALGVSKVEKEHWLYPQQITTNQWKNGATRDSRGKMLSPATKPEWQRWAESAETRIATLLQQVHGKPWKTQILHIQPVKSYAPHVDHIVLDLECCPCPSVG", "log2 fold change": -0.007}
{"target": "TSPAN13 (UniProt O95857)", "log2 fold change": -0.032}
{"target": "UBE2H (UniProt P62256)", "sequence (P62256 whole entry, looked up)": "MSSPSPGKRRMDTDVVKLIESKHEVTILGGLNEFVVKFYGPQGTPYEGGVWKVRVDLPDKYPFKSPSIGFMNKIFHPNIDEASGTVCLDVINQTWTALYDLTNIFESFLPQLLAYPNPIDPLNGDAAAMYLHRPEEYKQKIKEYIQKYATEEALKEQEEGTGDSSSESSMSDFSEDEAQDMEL", "log2 fold change": -0.049}
{"target": "TLE3 isoform 5 (UniProt Q04726)", "sequence (Q04726 whole entry, looked up)": "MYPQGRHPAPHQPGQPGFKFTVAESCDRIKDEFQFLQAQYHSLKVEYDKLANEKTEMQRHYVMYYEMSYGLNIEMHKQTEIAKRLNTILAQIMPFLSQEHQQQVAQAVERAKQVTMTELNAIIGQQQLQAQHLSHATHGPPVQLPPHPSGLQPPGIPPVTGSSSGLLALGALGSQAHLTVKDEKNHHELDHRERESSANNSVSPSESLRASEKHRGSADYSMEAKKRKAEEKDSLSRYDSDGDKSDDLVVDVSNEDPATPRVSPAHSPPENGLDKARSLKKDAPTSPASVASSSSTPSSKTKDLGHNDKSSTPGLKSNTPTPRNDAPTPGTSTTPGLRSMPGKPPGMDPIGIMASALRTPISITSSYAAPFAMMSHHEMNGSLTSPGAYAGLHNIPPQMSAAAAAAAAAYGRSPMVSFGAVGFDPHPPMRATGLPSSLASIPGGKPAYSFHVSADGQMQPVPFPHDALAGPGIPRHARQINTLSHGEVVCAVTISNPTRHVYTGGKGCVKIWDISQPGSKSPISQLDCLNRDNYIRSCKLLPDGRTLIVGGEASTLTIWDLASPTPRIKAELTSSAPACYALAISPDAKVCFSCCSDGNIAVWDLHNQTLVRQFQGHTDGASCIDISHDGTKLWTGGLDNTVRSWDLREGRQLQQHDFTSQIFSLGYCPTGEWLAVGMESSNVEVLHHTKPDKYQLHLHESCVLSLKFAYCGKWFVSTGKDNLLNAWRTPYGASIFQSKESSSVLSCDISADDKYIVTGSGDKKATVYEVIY", "log2 fold change": 0.05}
{"target": "TSFM (UniProt P43897)", "log2 fold change": 0.002}
{"target": "TRMT2A (UniProt Q8IZ69)", "log2 fold change": -0.007}
{"target": "TUBA1B (UniProt P68363)", "log2 fold change": 0.002}
{"target": "TUT4 (UniProt Q5TAX3)", "log2 fold change": -0.045}
{"target": "TBL2 (UniProt Q9Y4P3)", "log2 fold change": -0.06}
{"target": "TK1 (UniProt P04183)", "log2 fold change": 0.015}
{"target": "TTC5 (UniProt Q8N0Z6)", "log2 fold change": 0.01}
{"target": "TRNAU1AP (UniProt Q9NX07)", "log2 fold change": -0.06}
{"target": "UBR5 (UniProt O95071)", "sequence (O95071 whole entry, looked up)": "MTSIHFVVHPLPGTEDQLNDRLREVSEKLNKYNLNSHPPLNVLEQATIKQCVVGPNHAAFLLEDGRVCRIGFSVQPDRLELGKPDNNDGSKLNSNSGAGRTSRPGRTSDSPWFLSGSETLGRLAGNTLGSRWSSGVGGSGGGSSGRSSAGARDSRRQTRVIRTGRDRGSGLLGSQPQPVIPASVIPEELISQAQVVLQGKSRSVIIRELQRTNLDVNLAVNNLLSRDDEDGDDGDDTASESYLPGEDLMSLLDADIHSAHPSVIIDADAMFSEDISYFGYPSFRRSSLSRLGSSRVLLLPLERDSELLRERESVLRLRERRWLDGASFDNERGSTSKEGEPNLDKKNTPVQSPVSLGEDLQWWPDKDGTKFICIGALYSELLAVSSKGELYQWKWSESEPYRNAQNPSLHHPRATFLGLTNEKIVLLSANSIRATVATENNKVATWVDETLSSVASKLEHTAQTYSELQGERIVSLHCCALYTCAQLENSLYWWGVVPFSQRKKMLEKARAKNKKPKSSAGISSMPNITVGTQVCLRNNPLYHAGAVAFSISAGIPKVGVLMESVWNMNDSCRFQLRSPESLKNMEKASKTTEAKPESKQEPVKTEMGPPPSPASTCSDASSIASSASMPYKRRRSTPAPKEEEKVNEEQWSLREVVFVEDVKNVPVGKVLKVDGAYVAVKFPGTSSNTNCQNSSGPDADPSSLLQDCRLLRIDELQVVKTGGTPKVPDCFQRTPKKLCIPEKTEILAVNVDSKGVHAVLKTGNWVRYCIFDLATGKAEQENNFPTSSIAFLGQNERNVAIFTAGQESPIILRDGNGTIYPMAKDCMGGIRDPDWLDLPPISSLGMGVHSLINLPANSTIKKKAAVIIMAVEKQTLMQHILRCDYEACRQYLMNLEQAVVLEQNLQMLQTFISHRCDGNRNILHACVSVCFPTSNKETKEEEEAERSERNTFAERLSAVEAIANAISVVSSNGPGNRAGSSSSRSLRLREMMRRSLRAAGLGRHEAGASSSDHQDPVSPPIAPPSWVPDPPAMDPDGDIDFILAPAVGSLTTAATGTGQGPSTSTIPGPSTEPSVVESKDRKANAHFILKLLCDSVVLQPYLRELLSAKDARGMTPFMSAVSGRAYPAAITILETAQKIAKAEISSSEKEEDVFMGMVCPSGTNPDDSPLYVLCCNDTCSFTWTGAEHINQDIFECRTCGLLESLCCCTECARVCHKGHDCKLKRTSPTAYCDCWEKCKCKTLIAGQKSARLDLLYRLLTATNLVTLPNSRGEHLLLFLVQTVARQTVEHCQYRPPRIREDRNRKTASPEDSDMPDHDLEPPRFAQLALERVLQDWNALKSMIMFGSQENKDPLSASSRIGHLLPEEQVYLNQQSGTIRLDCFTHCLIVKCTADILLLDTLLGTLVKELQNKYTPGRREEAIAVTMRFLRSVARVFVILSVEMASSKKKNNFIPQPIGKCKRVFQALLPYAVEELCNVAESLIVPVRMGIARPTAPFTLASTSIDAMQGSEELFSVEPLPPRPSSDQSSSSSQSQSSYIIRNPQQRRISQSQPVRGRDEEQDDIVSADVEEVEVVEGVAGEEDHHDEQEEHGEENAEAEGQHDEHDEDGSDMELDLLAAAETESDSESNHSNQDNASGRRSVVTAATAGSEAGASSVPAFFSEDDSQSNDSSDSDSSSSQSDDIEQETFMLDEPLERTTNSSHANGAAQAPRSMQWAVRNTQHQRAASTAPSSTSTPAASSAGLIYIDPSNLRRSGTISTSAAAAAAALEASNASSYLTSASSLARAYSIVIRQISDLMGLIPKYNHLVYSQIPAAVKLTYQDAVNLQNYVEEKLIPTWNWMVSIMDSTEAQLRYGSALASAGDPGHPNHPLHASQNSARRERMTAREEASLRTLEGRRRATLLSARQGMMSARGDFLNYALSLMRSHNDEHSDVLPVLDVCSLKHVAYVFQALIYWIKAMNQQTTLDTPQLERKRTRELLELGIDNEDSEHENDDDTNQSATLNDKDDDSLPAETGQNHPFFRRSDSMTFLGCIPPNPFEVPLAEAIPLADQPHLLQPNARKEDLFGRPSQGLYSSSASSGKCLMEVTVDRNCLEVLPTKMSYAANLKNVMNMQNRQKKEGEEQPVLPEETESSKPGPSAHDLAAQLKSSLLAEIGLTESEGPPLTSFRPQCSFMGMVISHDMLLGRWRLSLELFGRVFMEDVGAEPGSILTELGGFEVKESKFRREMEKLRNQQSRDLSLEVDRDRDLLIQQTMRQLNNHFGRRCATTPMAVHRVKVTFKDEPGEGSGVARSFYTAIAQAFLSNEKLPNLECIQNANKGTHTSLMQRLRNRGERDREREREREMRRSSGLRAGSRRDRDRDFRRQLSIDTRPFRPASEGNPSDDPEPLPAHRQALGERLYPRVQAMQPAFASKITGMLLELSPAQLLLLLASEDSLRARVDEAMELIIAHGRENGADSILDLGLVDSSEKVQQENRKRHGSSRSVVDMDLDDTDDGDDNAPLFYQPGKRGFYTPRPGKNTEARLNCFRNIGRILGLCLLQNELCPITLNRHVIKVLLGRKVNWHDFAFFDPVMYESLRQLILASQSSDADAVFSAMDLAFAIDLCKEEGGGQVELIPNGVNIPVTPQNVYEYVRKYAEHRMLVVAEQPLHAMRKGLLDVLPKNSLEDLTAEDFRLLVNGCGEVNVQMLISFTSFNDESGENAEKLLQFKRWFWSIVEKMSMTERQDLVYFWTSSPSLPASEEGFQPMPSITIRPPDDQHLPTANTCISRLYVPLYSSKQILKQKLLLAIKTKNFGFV", "log2 fold change": -0.02}
{"target": "TRAF2 isoform 2 (UniProt Q12933)", "log2 fold change": 0.005}
{"target": "UCHL5 isoform 3 (UniProt Q9Y5K5)", "log2 fold change": -0.005}
{"target": "TRIM23 (UniProt P36406)", "log2 fold change": 0.023}
{"target": "TRIM11 (UniProt Q96F44)", "log2 fold change": -0.015}
{"compound": "NC(=O)Nc1cc(-c2cccc(F)c2)sc1C(=O)N[C@H]1CCCNC1", "assay": "log2 fold change, soluble protein after heating vs DMSO (PISA); higher = thermal stabilisation; K562 lysate, 10 uM; active = over 0.2 and 3.5 SD of the protein, either way, in both replicates (recomputed)", "summary_of_the_method": "as §1"}
{"target": "TBCE (UniProt Q15813)", "log2 fold change": 0.033}
{"target": "TNPO3 (UniProt Q9Y5L0)", "log2 fold change": -0.002}
{"target": "TRIM33 (UniProt H0Y612)", "log2 fold change": 0.069}
{"target": "TPST2 (UniProt O60704)", "log2 fold change": 0.064}
{"target": "UBR4 (UniProt Q5T4S7)", "log2 fold change": 0.023}
{"target": "TTK (UniProt P33981)", "log2 fold change": 0.034}
{"target": "TP53RK (UniProt Q96S44)", "log2 fold change": 0.021}
{"target": "TUBGCP3 (UniProt Q96CW5)", "log2 fold change": 0.009}
{"target": "UBR3 isoform 4 (UniProt Q6ZT12)", "log2 fold change": 0.036}
{"target": "TRIM33 isoform 2 (UniProt Q9UPN9)", "log2 fold change": -0.01}
{"target": "TOE1 (UniProt Q96GM8)", "log2 fold change": 0.023}
{"target": "UBA1 (UniProt P22314)", "log2 fold change": 0.019}
{"target": "TUBB1 (UniProt Q9H4B7)", "log2 fold change": 0.009}
{"target": "TUBGCP2 isoform 4 (UniProt Q9BSJ2)", "log2 fold change": 0.037}
{"target": "TPM4 isoform 2 (UniProt P67936)", "log2 fold change": -0.039}
{"target": "TMOD1 (UniProt P28289)", "log2 fold change": 0.031}
{"target": "TRAPPC10 (UniProt P48553)", "log2 fold change": 0.035}
{"target": "TRMT12 (UniProt Q53H54)", "log2 fold change": 0.117}
{"target": "TSPAN13 (UniProt O95857)", "log2 fold change": -0.126}
{"target": "UBE2H (UniProt P62256)", "log2 fold change": 0.014}
{"target": "TLE3 isoform 5 (UniProt Q04726)", "log2 fold change": -0.009}
{"target": "TSFM (UniProt P43897)", "log2 fold change": 0.002}
{"target": "TRMT2A (UniProt Q8IZ69)", "log2 fold change": 0.016}
{"target": "TUBA1B (UniProt P68363)", "log2 fold change": 0.041}
{"target": "TUT4 (UniProt Q5TAX3)", "log2 fold change": 0.055}
{"target": "TBL2 (UniProt Q9Y4P3)", "log2 fold change": -0.007}
{"target": "TK1 (UniProt P04183)", "log2 fold change": -0.005}
{"target": "TTC5 (UniProt Q8N0Z6)", "log2 fold change": 0}
{"target": "TRNAU1AP (UniProt Q9NX07)", "log2 fold change": 0.059}
{"target": "UBR5 (UniProt O95071)", "log2 fold change": 0.005}
{"target": "TRAF2 isoform 2 (UniProt Q12933)", "log2 fold change": -0.016}
{"target": "UCHL5 isoform 3 (UniProt Q9Y5K5)", "log2 fold change": 0.013}
{"target": "TRIM23 (UniProt P36406)", "log2 fold change": 0.005}
{"target": "TRIM11 (UniProt Q96F44)", "log2 fold change": -0.019}
{"compound": "NC(=O)c1cnc(N[C@@H]2CCCC[C@@H]2N)nc1Nc1cccc(-n2nccn2)c1", "assay": "log2 fold change, soluble protein after heating vs DMSO (PISA); higher = thermal stabilisation; K562 lysate, 10 uM; active = over 0.2 and 3.5 SD of the protein, either way, in both replicates (recomputed)", "summary_of_the_method": "as §1"}
{"target": "TBCE (UniProt Q15813)", "log2 fold change": 0.015}
{"target": "TNPO3 (UniProt Q9Y5L0)", "log2 fold change": -0.016}
{"target": "TRIM33 (UniProt H0Y612)", "log2 fold change": -0.036}
{"target": "TPST2 (UniProt O60704)", "log2 fold change": -0.064}
{"target": "UBR4 (UniProt Q5T4S7)", "log2 fold change": -0.005}
{"target": "TTK (UniProt P33981)", "log2 fold change": -0.001}
{"target": "TP53RK (UniProt Q96S44)", "log2 fold change": 0.041}
{"target": "TUBGCP3 (UniProt Q96CW5)", "log2 fold change": 0.002}
{"target": "UBR3 isoform 4 (UniProt Q6ZT12)", "log2 fold change": -0.032}
{"target": "TRIM33 isoform 2 (UniProt Q9UPN9)", "log2 fold change": 0.01}
{"target": "TOE1 (UniProt Q96GM8)", "log2 fold change": -0.013}
{"target": "UBA1 (UniProt P22314)", "log2 fold change": 0.008}
{"target": "TUBB1 (UniProt Q9H4B7)", "log2 fold change": -0.006}
{"target": "TUBGCP2 isoform 4 (UniProt Q9BSJ2)", "log2 fold change": 0}
{"target": "TPM4 isoform 2 (UniProt P67936)", "log2 fold change": 0.029}
{"target": "TMOD1 (UniProt P28289)", "log2 fold change": 0.008}
{"target": "TRAPPC10 (UniProt P48553)", "log2 fold change": 0.026}
{"target": "TRMT12 (UniProt Q53H54)", "log2 fold change": -0.009}
{"target": "TSPAN13 (UniProt O95857)", "log2 fold change": 0.035}
{"target": "UBE2H (UniProt P62256)", "log2 fold change": 0.005}
{"target": "TLE3 isoform 5 (UniProt Q04726)", "log2 fold change": 0.024}
{"target": "TSFM (UniProt P43897)", "log2 fold change": 0.037}
{"target": "TRMT2A (UniProt Q8IZ69)", "log2 fold change": -0.002}
{"target": "TUBA1B (UniProt P68363)", "log2 fold change": 0.002}
{"target": "TUT4 (UniProt Q5TAX3)", "log2 fold change": 0.048}
{"target": "TBL2 (UniProt Q9Y4P3)", "log2 fold change": 0.003}
{"target": "TK1 (UniProt P04183)", "log2 fold change": -0.043}
{"target": "TTC5 (UniProt Q8N0Z6)", "log2 fold change": -0.007}
{"target": "TRNAU1AP (UniProt Q9NX07)", "log2 fold change": -0.011}
{"target": "UBR5 (UniProt O95071)", "log2 fold change": 0.013}
{"target": "TRAF2 isoform 2 (UniProt Q12933)", "log2 fold change": 0.001}
{"target": "UCHL5 isoform 3 (UniProt Q9Y5K5)", "log2 fold change": -0.031}
{"target": "TRIM23 (UniProt P36406)", "log2 fold change": 0.072}
{"target": "TRIM11 (UniProt Q96F44)", "log2 fold change": -0.004}
